Compound activity deposited in PubChem BioAssay by The Scripps Research Institute Molecular Screening Center.
Shown are actives, neighbours in structure and some others; about 4.8% of the full set was active somewhere.
hgDAF12 agonist: activates the H. glycines DAF-12 receptor ligand-binding domain; activation, % at 6.8 µM; HEK293 GAL4-hgDAF12 UAS-luciferase reporter, agonist luminescence; normalized to butyrate control; 1.8% of 370,000 active;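 active = activation above a cutoff set at the mean of all screened compounds plus 3 SD, cut at about 10% in these data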;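 also: 0% = DMSO wells and 100% = sodium butyrate wells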
SMARCA2 act: SMARCA2 function activation, primary screen. AID 652017. MG213 cells, MMTV-luciferase reporter, dexamethasone, overnight. 1% of 370,000 active. activation, % at 9.1 µM; in the data active = activation above about 7.8%;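 also: 0% = vehicle wells and 100% = reference activator wells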
DAX1 inh-1: inhibitors of human orphan nuclear receptor DAX1 (NR0B1). 0.99% of 340,000 active. P51843. inhibition, % at 6.75 µM. HEK293 Gal4-DAX1 luciferase reporter, luminescence;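 active = inhibition above the mean over all tested compounds plus 3 SD, cut at about 4.2% in these data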;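 also: 0% = DAX1-transfected cells with DMSO and 100% = empty-vector control cells with DMSO; inhibition shows as a rise in luminescence from relieved DAX1 repression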
Target sequence (P51843 207-470 limits assumed): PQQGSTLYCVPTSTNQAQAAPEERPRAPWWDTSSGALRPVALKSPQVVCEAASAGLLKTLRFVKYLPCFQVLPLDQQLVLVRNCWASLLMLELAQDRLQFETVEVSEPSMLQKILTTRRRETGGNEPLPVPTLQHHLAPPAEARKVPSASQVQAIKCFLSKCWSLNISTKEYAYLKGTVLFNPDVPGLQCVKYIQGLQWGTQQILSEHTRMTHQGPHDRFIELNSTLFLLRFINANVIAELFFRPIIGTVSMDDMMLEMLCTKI
hcDAF12 agonist: activates DAF-12 receptor from parasite H. contortus; HEK293 hcDAF-12 lit1-tk-luc reporter, luminescence; 0% DMSO, 100% Δ7-dafachronic acid; activation, % at 6.8 µM; 1.4% of 370,000 active;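 active = activation above the mean of all tested compounds plus 3 SD, cut at about 5.5% in these data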;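 also: 100% = response to 3 µM Δ7-dafachronic acid high control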
ssDAF-12 act: S. stercoralis DAF-12 activation, primary screen. HEK293 ssDAF-12/GRIP1 lit1-tk-luc reporter, luminescence; % of 3 µM dafachronic acid response. 1% of 370,000 active. activation, % at 6.8 µM;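 active = activation above the mean over all tested compounds plus 3 SD, cut at about 0.9% in these data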;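 also: 0% = DMSO-only wells and 100% = 3 µM delta7-dafachronic acid wells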
DAX1 inh-2: inhibitors of DAX1 repression of SF-1 activated StAR promoter; 1.1% of 370,000 active; HEK293T StAR-luciferase reporter, SF-1/DAX-1 repression relief; AID 652010; inhibition, % at 6.8 µM;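 active = inhibition above the mean over all tested compounds plus 3 SD, cut at about 3.6% in these data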;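 also: 0% = DAX-1 cells with DMSO and 100% = cells lacking DAX-1 with DMSO; higher inhibition means more luminescence from relief of DAX-1 repression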
LXRb hcDAF ctr: counter-screen for hcDAF-12 agonists: agonists of human LXR-beta; HEK293 Gal4-LXR tk-luc reporter, luminescence, 24 h; normalized: DMSO 0%, positive control 100%; shares compounds with hcDAF12 agonist; activation, % at 6.8 µM; 3,400 tested, under 10 active;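 active = mean percent activation of the reporter above a cutoff set as the average over tested compounds plus their standard deviation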
Target sequence (P55055 whole entry, looked up, the tested form may be a part): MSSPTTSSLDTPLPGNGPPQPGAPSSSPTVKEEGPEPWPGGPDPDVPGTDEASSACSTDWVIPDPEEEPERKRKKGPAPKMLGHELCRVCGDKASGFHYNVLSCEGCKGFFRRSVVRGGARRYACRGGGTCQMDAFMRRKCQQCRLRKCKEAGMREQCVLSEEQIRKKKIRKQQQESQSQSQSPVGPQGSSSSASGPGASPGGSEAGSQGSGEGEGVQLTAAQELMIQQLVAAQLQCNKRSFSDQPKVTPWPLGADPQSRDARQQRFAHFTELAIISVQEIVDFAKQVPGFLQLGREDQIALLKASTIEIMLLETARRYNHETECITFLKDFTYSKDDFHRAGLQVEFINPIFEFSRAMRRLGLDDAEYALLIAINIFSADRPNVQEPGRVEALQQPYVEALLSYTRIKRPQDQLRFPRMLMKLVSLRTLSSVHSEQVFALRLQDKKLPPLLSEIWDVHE
hcDAF12 conf: confirmation of H. contortus DAF-12 agonists. activation, % at 6.8 µM. HEK293 hcDAF-12 lit1-tk-luc reporter, luminescence; % of Δ7-dafachronic acid response. shares compounds with hcDAF12 agonist. 61% of 3,400 active;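 active = mean activation across triplicate tests above the threshold derived from the earlier primary screen, cut at about 5.5% in these data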;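 also: 0% = DMSO only wells and 100% = 3 µM Δ7-dafachronic acid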
* hit, by the source's call; · = not tested or not shown.

SMILES | hgDAF12 agonist | SMARCA2 act | DAX1 inh-1 | hcDAF12 agonist | ssDAF-12 act | DAX1 inh-2 | LXRb hcDAF ctr | hcDAF12 conf
C[C@@H]1CCCCO[C@H](CN(C)C(=O)c2ccncc2)[C@H](C)CN([C@@H](C)CO)C(=O)c2cc(NC(=O)c3ccccc3)ccc2O1 | 2 | -3 | 2 | -1 | -1 | 1 | · | ·
CON(C)S(=O)(=O)c1cccc(C(=O)N(CC(=O)Nc2ccccc2C(F)(F)F)Cc2ccco2)c1 | -4 | -1 | -1 | 2 | -2 | 0 | · | ·
CN1CCN(C(=O)CNC(=O)c2cccs2)CC1 | 3 | 0 | 3 | 7.8* | 0 | 1 | 0 | 1
Fc1cccc(Cl)c1/C=C/c1cnc2ccccc2n1 | 16* | 3 | 2 | 20* | 2.0* | 3 | 2 | 22*
O=C(Nc1ccccc1Cl)c1ccc(C(=O)Nc2ccccc2Cl)cc1 | -3 | -6 | 2 | -1 | -1 | 0 | · | ·
CCN(CC)S(=O)(=O)c1ccc2c(c1)N(CC(=O)Nc1ccc(NC(C)=O)cc1)C(=O)CO2 | -1 | 0 | 3 | 6.8* | 0 | 0 | 0 | 1
COC(=O)c1ccc(NC(=O)C2CC3CCC2C3)cc1 (stereo unspecified) | 7 | 4 | 2 | 0 | -1 | 1 | · | ·
CC(C)NC(=O)N[C@@H]1C[C@@H]2O[C@@H](CO)CC[C@@H]2O[C@@H]1CCc1ccc(-c2ccccc2F)cc1 | 3 | -4 | · | -3 | -1 | -1 | · | ·
Cc1cc(NC(=O)CCl)n(-c2nc3ccccc3s2)n1 | 0 | 3 | -1 | 6.8* | 0 | 1 | 0 | 5
O=c1[nH][nH]c2c1[C@H](CCc1cccc(Cl)c1)O[C@H](C1CC1)C2 | -2 | -1 | · | 0 | -1 | 1 | · | ·
O=C(O)c1ccccc1C(=O)c1ccc2c(c1)CCC2 | 0 | -3 | -1 | 6.9* | -1 | 0 | 0 | 1
COc1cccc(-c2ccc(SCC(=O)c3ccccc3)nn2)c1 | 3 | -1 | 0 | -3 | -2 | 0 | · | ·
Cc1ccc(NC(=O)Nc2cccc(C)n2)cc1 | 9 | 6 | 2 | 14* | 1.4* | 1 | 1 | 12*
CC(COc1cc(F)cc(F)c1)CN1CCC(C(O)(c2ccccc2)c2ccccc2)CC1 (stereo unspecified) | 3 | -2 | · | 0 | 0 | 0 | · | ·
COc1cc(/C=N/NC(=O)c2nnn(-c3nonc3N)c2C(C)C)ccc1O | 12* | -2 | 0 | 6.7* | -2 | 0 | 0 | 1
O=C(O)c1cc(N/N=C/c2cccc3ccccc23)ccc1Cl | 1 | 4 | 2 | 8.4* | 0 | 0 | 1 | 8.2*
Cc1cc(N=Nc2ccc(C)c(N=Nc3cc(C)c(N)cc3N)c2)c(N)cc1N | 13* | 2 | 2 | 7.3* | 0 | 2 | 2 | 12*
COC(=O)[C@H](CC(C)C)N(CCCc1cn(CC2CCCCC2)nn1)S(=O)(=O)c1ccccc1Br | 1 | -5 | · | -5 | -2 | -2 | · | ·
O=C(NCCCN1CCN(c2ccc(F)cc2)CC1)Nc1ccccc1 | -3 | -4 | · | -2 | -1 | 2 | · | ·
COc1ccccc1C(=O)NNC(=O)c1cccc(O)c1 | 7 | 8 | 1 | 10* | 2.6* | 3 | 1 | 15*
C#CCN1CC(N(C)CCOC(=O)c2cc3ccccc3[nH]2)CS1(=O)=O (stereo unspecified) | 0 | -1 | · | -1 | -1 | -1 | · | ·
CCOC(=O)c1c(C)oc2c1c1c(c3ccccc32)OCN(CCCC(=O)O)C1 | 7 | 4 | 5.0* | 8.9* | 1.2* | 2 | 1 | 12*
CCOC(=O)N1CCN(C(=O)CN2C(=O)c3ccccc3S2(=O)=O)CC1 | 1 | 1 | 3 | 2 | -1 | 0 | · | ·
Cc1cc(C)n2ncc(C(=O)Nc3ccc4c(c3)CCC4)c2n1 | 6 | · | · | 6.8* | 1 | · | 0 | 6.2*
O=C(CCCC(=O)OCC(=O)c1cccs1)Nc1ccc(F)cc1 | -3 | 2 | 0 | 1 | -2 | 0 | · | ·
SMILES | hgDAF12 agonist | SMARCA2 act | DAX1 inh-1 | hcDAF12 agonist | ssDAF-12 act | DAX1 inh-2 | LXRb hcDAF ctr | hcDAF12 conf
O=C(N/N=C\c1cc(Br)cs1)c1ccncc1 | 1 | 2 | 1 | 0 | -1 | 0 | · | ·
Cc1ccc(CN2CCCCC(NC(=O)Nc3cccc([N+](=O)[O-])c3)C2=O)cc1 (stereo unspecified) | -1 | -3 | · | -2 | -1 | -1 | · | ·
Cc1ccc(C(=O)Cn2c(=N)n(N)c3ccccc32)cc1 | 9 | 6 | 4.6* | 7.5* | 1.6* | 2 | 0 | 4
COc1ccc(-c2ccc3c(=O)cc(-c4ccsc4)oc3c2)cn1 | -1 | 2 | 0 | -1 | -1 | 0 | · | ·
Cc1ccc(-c2nc(NCc3cccnc3)c3ccccc3n2)cc1 | 0 | -1 | 0 | 6.8* | 0 | 1 | 0 | 4
Cc1cc(C)c2c(N)c(C(=O)Nc3ccc(C)c(C)c3)sc2n1 | 10 | 3 | 8.0* | 8.3* | 1.6* | 3 | 2 | 9.5*
Cn1cc(C(=O)N/N=C/C(Br)=C/c2ccccc2)ccc1=O | -1 | -1 | 0 | 7.6* | -1 | -1 | 0 | 3
Cc1nnc(NC(=O)CSc2ccc(-c3ccco3)nn2)s1 | 0 | 4 | 1 | 2 | -2 | -1 | · | ·
CCOC(=O)Cn1c(-c2ccccn2)nc2ccccc21 | 2 | 0 | 0 | -2 | -1 | -1 | · | ·
O=C(CCc1ccccc1)N[C@H]1[C@@H](OC(=O)c2cccnc2)CCC[C@]12C(=O)N(Cc1ccccc1)c1ccccc12 | -3 | 0 | · | 0 | -1 | 1 | · | ·
Clc1ccc(-c2cn3nc4c(nc3n2)CCCC4)cc1 | 12* | 6 | 2 | 8.1* | 1 | 4.2* | 1 | 7.5*
COc1ccc(-c2nc3c4ccccc4ccn3c2Cc2ccccc2C(F)(F)F)cc1OC | 4 | -4 | · | 3 | 0 | -3 | · | ·
COc1ccccc1CN=c1c([N+](=O)[O-])nn(-c2ccc3c(c2)OCCO3)n1O | 11* | 1 | 2 | 9.0* | 0 | 3 | 0 | 3
CCS(=O)(=O)N1CCN(Cc2c[nH]c3ccccc23)CC1 | 9 | -2 | -1 | 7.4* | 0 | 1 | 0 | 3
Cc1cc(=O)n2c(-c3ccccc3C)n[nH]c2n1 | -1 | -5 | 0 | -1 | -1 | 0 | · | ·
COc1ccccc1N1CCN(Cc2c[nH]c3ccccc23)CC1 | 1 | -4 | · | 2 | 0 | -1 | · | ·
